# Screens deposited in PubChem BioAssay by National Center for Advancing Translational Sciences (NCATS).
# Shown are actives, neighbours in structure and some others; about 1.8% of the full set was active somewhere.
# GLP1R cytotox = cytotoxicity in counter-screen for GLP-1R inverse agonists | HEK293 cAMP-luciferase reporter cells, luminescence, 24 h | 410,000 compounds, 0.13% hits | Potency, µM (titrated, usually from 38.3 µM), hits mostly inhibitors | AID 624418;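 note: loss of luciferase light is scored as toxicity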
#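 Cells in DMEM/10% Nu serum/1% pen-strep, 1536-well format. Pre-incubated 12 h, dosed with 23 nL compound, incubated a further 24 h. Luciferase detection, 12 min at room temp, luminescence.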
# GLP-1R agonist = GLP-1 receptor (human) agonism; HEK293 GLP-1R CRE-luciferase, luminescence, 4-6 h; cells express a hypersensitive GLP-1R form; Potency, µM (doses to about 45.6 µM), usual class: activators; 380,000 compounds, 0.007% hits; P43220
# Pin1 inhibitor = blocks the human prolyl isomerase Pin1. Q13526. Pin1 FP peptide displacement, HiFluor488, 10 min. Potency, µM (titrated, usually from 115 µM), usual class: inhibitors. 390,000 compounds, 0.009% hits; active = well fitted inhibition curve with a large enough effect in the polarisation, with a control signal flat, not every such curve was filed as active; inconclusive = small, poorly fitted or top-dose-only effect, or effect the other way, or a change in a side signal; inactive = no such curve, though single readings can be large or run the other way; the % refers to the polarisation
# Target sequence (Q13526 whole entry, looked up): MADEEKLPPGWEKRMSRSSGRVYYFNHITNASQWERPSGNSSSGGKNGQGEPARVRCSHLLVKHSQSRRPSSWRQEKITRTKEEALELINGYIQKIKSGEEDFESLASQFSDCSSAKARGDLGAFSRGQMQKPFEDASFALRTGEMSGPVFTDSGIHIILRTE
# GLP-1R inv ag = inverse agonists of human GLP-1 receptor; P43220; 410,000 compounds, 1.6% hits; HEK293 GLP-1R CRE-luciferase, luminescence, 24 h; GLP-1R form is constitutively active; Potency, µM (doses to about 38.3 µM), usual class: inhibitors; note: nearly all actives have a fitted effect of over 55% in size
#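 Inverse agonism was detected as reduced cAMP-driven luciferase luminescence after 24 h compound treatment. The cells were HEK293 clones expressing constitutively active human GLP-1R with the reporter. Reporter-only and GPR119 cell lines served as counterscreen controls.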
# Tb PFK block = blocks T. brucei phosphofructokinase. Potency, µM (titrated, usually from 57.5 µM), actives largely listed as inhibitors. 330,000 compounds, 0.17% hits. AID 485367. O15648. T. brucei PFK, ADP-Glo luminescence; note: nearly all actives have a fitted effect of over 60% in size
#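 1.25 nM PFK with 0.5 mM F6P and 0.1 mM ATP in 0.1 M TEA pH 8.0, 5 mM MgCl2, incubated 45 min at room temperature; ADP measured by ADP-Glo luminescence; compounds titrated up to 57 uM.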
# Tb PGK inh = blocks T. brucei phosphoglycerate kinase. PGK/GAPDH coupled, Kinase-Glo luminescence, 60 min. Potency, µM (series often up to 57.5 µM), usual class: inhibitors. 380,000 compounds, 0.043% hits; note: nearly all actives have a fitted effect of over 60% in size
# Target sequence (P07378 whole entry, looked up): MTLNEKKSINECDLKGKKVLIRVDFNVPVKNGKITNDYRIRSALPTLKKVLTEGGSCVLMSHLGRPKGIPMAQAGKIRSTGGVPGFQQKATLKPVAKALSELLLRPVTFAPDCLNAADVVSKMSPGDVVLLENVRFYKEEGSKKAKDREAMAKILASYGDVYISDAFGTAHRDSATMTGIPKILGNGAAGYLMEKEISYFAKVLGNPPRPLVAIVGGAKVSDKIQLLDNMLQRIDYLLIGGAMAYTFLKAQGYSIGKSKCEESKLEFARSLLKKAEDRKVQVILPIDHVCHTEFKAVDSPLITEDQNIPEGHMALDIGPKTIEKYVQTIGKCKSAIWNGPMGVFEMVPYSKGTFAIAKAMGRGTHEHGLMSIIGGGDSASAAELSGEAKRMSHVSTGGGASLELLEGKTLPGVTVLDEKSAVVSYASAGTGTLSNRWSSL
#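 Luminescent ATP detection (Kinase-Glo Plus) follows a 60-minute room-temperature incubation, with wells lacking PGK as controls. Buffer: 100 mM TEA (pH 7.6), 5 mM MgCl2, 0.01% Tween-20. Coupling enzyme GAPDH (100 nM final) supplies unstable 1,3-BPG in-well.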
# A number is an active result; - = inactive; ? = inconclusive; . = no result shown; [ ] = dose if it differs, or a comment. Unless noted, calls come from the whole dose curve; as a rule, active = well fitted curve in the direction sought with a large enough effect; inconclusive = small, poorly fitted or top-dose-only effect, or another doubt; inactive = no such curve, though single readings can be large; an effect the other way counts as inactive or inconclusive.
SMILES,GLP1R cytotox,GLP-1R agonist,Pin1 inhibitor,GLP-1R inv ag,Tb PFK block,Tb PGK inh
O=C1NC2CCCCN2C12CCN(CCCN1c3ccccc3CCc3ccc(Cl)cc31)CC2 (stereo not given),.,-,.,.,.,.
CCC(Nc1ccc(-c2nc(-c3ccco3)no2)cc1[N+](=O)[O-])c1ccccc1 (stereo not given),-,.,-,-,.,-
Cc1ccc(C2(c3ccccc3)NC(=O)N(CC(=O)NCc3ccccc3)C2=O)cc1C (stereo not given),-,-,-,6.31µM,-,-
Fc1cccc(Cn2cc(C(=S)N3CCCCC3)c3ccccc32)c1,-,-,-,7.9µM,-,-
NS(=O)(=O)c1ccc(S(=O)(=O)N2CCN(c3nc(-c4cccs4)nc4ccccc34)CC2)cc1,.,.,-,.,.,.
Cc1ccc(O)c(N=Nc2nccs2)c1,?,-,-,7.1µM,-,-
Cc1cc(C)c(C(=O)NC2CC(C)(C)Cc3c2cnn3-c2ccccc2)o1 (stereo not given),-,-,-,10µM,-,-
O=C(Cc1ccc(NC(=O)N2CCSc3ncccc32)cc1)NCc1cccc(Cl)c1,-,.,-,-,.,-
CCn1cc(C(=O)NCCCN2CCCC(C)C2)c(=O)c2cc(S(=O)(=O)N3CCc4ccccc4C3)ccc21 (stereo not given),-,-,-,10µM,-,-
c1ccc(CN2CCN(c3nc(-c4ccccc4)nc4ccccc34)CC2)cc1,-,-,?,3.55µM,-,-
COc1ccc(CCN(C)CC(O)COc2c(C)ccc(C)c2C)cc1OC (stereo not given),-,-,-,?,-,-
Cc1nc(-c2ccccn2)nc(SCC(=O)c2ccc(F)cc2)c1Cl,?,-,-,?,-,-
Cc1ccc(NC(=O)N2CCc3c(sc4c3CCCC4)C2c2ccccc2)cc1F (stereo not given),-,.,-,?,.,-
Cc1cccc(-c2nnc(SCc3cc(=O)c4cccc(Cl)c4[nH]3)n2C)c1,-,.,?,-,.,-
COc1ccc(-c2[nH]c(-c3ccc(C)cc3)nc2SCC(=O)NC2CCCC2)cc1,?,-,-,10µM,-,-
O=C(NC(=S)Nc1nc2ccccc2s1)c1cccs1,2.51µM,-,-,-,-,-
CC(C)(C)SCCNC(=O)/C=C/c1ccc(F)cc1,-,-,-,-,-,-
O=C(Nc1ccccc1F)c1nc(S(=O)(=O)Cc2ccccc2F)ncc1Cl,?,.,-,11.2µM,.,-
Cc1ccc(C2CC2/C(=N/O)c2ccc(F)cc2)cc1 (stereo not given),-,-,-,10µM,-,-
O=C(NCC(c1ccc(F)cc1)N1CCOCC1)c1ccc(OCc2ccccc2)cc1 (stereo not given),-,-,-,10µM,-,-
Cc1cc(C)c(CSc2ncc(-c3ccc([N+](=O)[O-])cc3)[nH]2)c(C)c1,-,-,-,8.9µM,-,-
CCOC(=O)C1(CCc2ccccc2)CCN(Cc2nccn2CC)CC1,8.91µM,-,-,?,-,-
CC1(C)SC(=S)N(/N=C/c2ccc(O)cc2)C1N(O)C(=O)Nc1ccc([N+](=O)[O-])cc1 (stereo not given),-,-,-,2.82µM,-,-
Cc1cc2c(s1)c1cnn(Cc3cccc(C(F)(F)F)c3)c(=O)c1n2C,.,.,-,.,.,.
CCN(CC(=O)Nc1cc(S(=O)(=O)N2CCOCC2)ccc1Cl)Cc1ccccc1,-,-,-,?,-,-
SMILES,GLP1R cytotox,GLP-1R agonist,Pin1 inhibitor,GLP-1R inv ag,Tb PFK block,Tb PGK inh
O=C(CCC1N=C2c3ccccc3N=C(SCc3ccccc3Cl)N2C1=O)NCc1cccs1 (stereo not given),-,.,-,?,.,-
Cc1ccc(C)c(SCC(=O)NCC(c2ccco2)N2CCCCC2)c1 (stereo not given),-,-,-,11.2µM,-,-
Cc1ccc2c(c1)C1CN(C)CCC1N2C(=S)NC(=O)c1ccc(Br)cc1 (stereo not given),?,-,-,11.2µM,-,-
O=C(c1ccc(S(=O)(=O)Nc2cccc(C(F)(F)F)c2)cc1)N1CCN(c2ccccc2O)CC1,-,-,-,10µM,-,-
CCC(Oc1ccc(F)cc1)C(=O)Nc1nc(-c2ccc(F)cc2)ns1 (stereo not given),-,.,-,10µM,.,-
C/C(Cl)=C\Cn1c(O)c(N=NC(N)=S)c2cc(Br)ccc21,-,-,-,8.91µM,-,-
c1ccc2nc(N3CCOCC3)c(N3CCCC3)nc2c1,-,-,-,?,.,-
COc1ccc(-c2noc(CSc3nnc(-c4ccncc4)n3-c3ccccc3)n2)cc1,-,.,-,-,.,-
Cc1ccc(C(C)C)c(OCC(O)CN2CCc3ccccc3C2)c1 (stereo not given),?,-,-,?,-,-
Oc1ccc(CNc2ccc(C(F)(F)F)cc2Cl)c2cccnc12,.,.,.,.,-,.
CCN(Cc1ccccc1)c1ccc(/C=N/N=C(N)N)cc1,-,-,-,10µM,-,-
O=C1CC(=C(c2ccccc2)c2ccccc2)C(=O)N1CCCCN1CCN(c2ccccc2)CC1,?,-,-,1.26µM,-,-
O=C(Nc1cccc(Cl)c1)N1CCN2C(=O)c3ccccc3C12c1ccccc1 (stereo not given),?,-,-,8.91µM,-,-
OC(CNCc1ccc(-c2ccccc2)cc1)c1ccccc1 (stereo not given),?,?,-,10µM,-,-
CCCNC(=O)C(Cc1ccccc1C)NC(=O)c1ccc(C#N)cc1 (stereo not given),2.5µM,-,-,-,-,-
NC(N)=N/N=C/c1ccc(OS(=O)(=O)c2ccccc2)cc1,?,-,-,6.3µM,-,.
CCOc1ccc(CN2CCN(Cc3cccc4c3OCO4)CC2CCO)cc1 (stereo not given),-,-,-,?,-,-
COc1cccc2sc(N(Cc3cccnc3)C(=O)C3CCCCC3)nc12,-,.,-,?,.,-
Cc1oc2ncn(CC(C)C)c(=O)c2c1C(=O)N1CCN(c2cccc(C(F)(F)F)c2)CC1,-,.,-,-,.,-
COc1ccc2[nH]c3c(NCCC4=CCCCC4)ncnc3c2c1,?,-,-,5.01µM,-,-
Cc1ccc(C)c(N2CCN(S(=O)(=O)c3cccc4cccnc34)CC2)c1,-,-,-,10µM,-,-
Cc1ccc(S(=O)(=O)N(Cc2nc(-c3cccc(C)c3)no2)C2CCCCC2)cc1,-,.,-,10µM,.,-
Cn1c(Oc2ccc(Cl)cc2)c(C=O)c2ccccc21,-,-,?,?,-,-
